aSyn rescue: qHTS of alpha-syn Inhibitors; 0.14% of 370,000 active; Yeast expressing alpha-synuclein, growth rescue, BacTiter-Glo, 24 h; Potency, µM (series often up to 46.1 µM), without a hit: top-dose growth rescue (activation), hits mostly activators; also: % of control where 0% means no effect; nearly all actives have a fitted effect of over 65% in size
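Readout is rescue of growth in alpha-synuclein-expressing yeast, so inhibitors of toxicity appear as activators. Growth after 24 hr at 30 deg C in galactose medium is quantified by luminescence.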
TDP-43 yeast inh: qHTS of TDP-43 Inhibitors. TDP-43 expressing yeast growth rescue, BacTiter-Glo, 24 h. Potency, µM (series often up to 46.1 µM), for inactives: at the highest dose growth rescue (activation), actives largely listed as activators. 1.8% of 410,000 active. AID 652104, 2013; also: % of control where 0% means no effect; nearly all actives have a fitted effect of over 50% in size
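Yeast expressing TDP-43 (pregrown in raffinose, seeded at OD600=0.02 in galactose medium) exposed to compounds 24 hr at 30 deg C. Growth read by BacTiter-Glo luminescence; rescue of toxicity appears as increased signal.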
ASM inhibitor: Inhibitors of Secretory Acid Sphingomyelinase (S-ASM): qHTS | Sphingomyelin phosphodiesterase (Homo sapiens), P17405 | placental ASM, HMU-PC fluorogenic substrate, 60 min | Potency, µM (highest dose often 57.5 µM), inactives show at the top dose activity change, negative = inhibition, usual class: inhibitors | 0.006% of 340,000 active | AID 504937, 2011
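Human placenta-derived ASM preincubated with compound 10 min at room temperature, then reacted with 9 uM (final) fluorogenic HMU-PC substrate for 60 min at 37 C. Stop solution raises pH to 10; fluorescence read at Ex 386/Em 447 nm.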
Rango release inh: qHTS Assay for Inhibitors of RanGTP induced Rango (Ran-regulated importin-beta cargo) - Importin beta complex dissociation | 0.071% of 340,000 active | Biochemical FRET Rango-importin beta, RanGTP-induced dissociation | Potency, µM (highest dose often 46.1 µM), without a hit: at the top dose activity change, negative = inhibition | Snurportin-1 (Homo sapiens) + GTP-binding nuclear protein Ran (Homo sapiens) + Importin …; calls by dose curve; also: % of control where 0% means no effect; nearly all actives have a fitted effect of over 45% in size
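Rango (0.1 uM)–importin beta (0.25 uM) complex; RanGTP-RCC1 trigger; 45 min RT; CFP/YFP FRET read.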
Rango-impB inh: qHTS Assay for Inhibitors of Rango (Ran-regulated importin-beta cargo) - Importin beta complex formation; Importin subunit beta-1 (Homo sapiens), Q14974; Rango CFP/YFP FRET sensor + importin beta, 45 min; Potency, µM (titrated, usually from 92.2 µM), for inactives: at the top dose inhibition of complex formation; 0.031% of 340,000 active; calls by dose curve;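 also: 0% = DMSO wells and 100% = buffer wells lacking importin beta; nearly all actives have a fitted effect of over 15% in size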
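FRET biosensor (snurportin 1 IBB flanked by EYFP and cerulean), 50 nM, with compound 5 min, then 0.125 microM importin beta in PBS, 1 mM DTT, 0.02% Tween-20, 0.1% BSA. CFP/YFP ratio read after 45 min at room temperature; pre-read flags interference.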
Abeta yeast res: qHTS for compounds that reverse cellular toxicity of Amyloid beta (A-beta) peptide in yeast: Primary Screen; yeast expressing A-beta42, growth rescue, OD600, 48 h; response scale: 0% DMSO, 100% iron-clioquinol control; Potency, µM (doses to about 46.1 µM), hits mostly activators; 0.063% of 410,000 active; also: nearly all actives have a fitted effect of over 55% in size
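Yeast growth medium received pinned compounds, then yeast cells expressing toxic A-beta were added; plates incubated at 30 C for 48 hr. Growth read as absorbance at 600 nm, normalized to DMSO and equimolar FeCl3 plus clioquinol controls.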
* = called active by the depositor; i = inactive; ? = inconclusive; . = no result shown; [ ] = remark or other dose. Hits are enriched below; roughly 2% of the tested compounds scored in any of these assays. Unless noted, calls follow the shape of the dose curve; as a rule, active = well fitted curve in the direction sought with a large enough effect; inconclusive = small, poorly fitted or top-dose-only effect, or another doubt; inactive = no such curve, though single readings can be large; an effect the other way counts as inactive or inconclusive. Potency is read from the fitted curve at half-maximal effect.

SMILES	aSyn rescue	TDP-43 yeast inh	ASM inhibitor	Rango release inh	Rango-impB inh	Abeta yeast res
CCCCN(CCCNC(=O)CN1N=C(c2ccc(C)cc2)CCC1=O)c1ccccc1	.	5.9%	.	.	.	i
COc1cccc(NC(=O)COC(=O)/C=C/c2c(C)nn(-c3ccccc3)c2C)c1	-16.7%	20µM*	-11.4%	-9.1%	-3.5%	i
CN1C(=O)c2ccccc2N(C)C1c1ccccc1Cl (stereo not given)	13.1%	15.8µM*	i	6.7%	-5.9%	i
O=C(c1noc2c1CCCCC2)N1CCN(c2cccc(Cl)c2)CC1	.	8.91µM*	.	.	.	i
Cc1ccccc1NC(=S)NC(=O)C1CCCCC1	0.4%	25.5%	1.0%	-9.7%	-0.2%	?
O=C(Nc1ccc(Cl)c(C(F)(F)F)c1)C1Cc2c(-c3ccccc3)ccnc2O1 (stereo not given)	?	31.6µM*	.	.	.	i
CCc1ccc(Nc2ncnc3nc[nH]c23)cc1	-5.0%	-20.0%	-0.3%	-11.5%	0.0%	i
CCOc1ccc2nc(N(Cc3cccnc3)C(=O)c3cccs3)sc2c1	.	14.1µM*	.	.	.	i
COc1cccc(-n2cc(C(=O)Nc3ccccc3C(N)=O)c3ccccc3c2=O)c1	.	0.0%	.	.	.	i
CCCCSc1nc(NCc2ccco2)c2c3c(sc2n1)COC(C)(C)C3	0.2%	?	7.2%	-7.4%	-5.3%	i
CC(C)OC(=O)/C(C#N)=C/c1cn(C)c2ccccc12	1.7%	10.4%	1.8%	-6.6%	?	i
CCc1ccccc1C1=CC(=O)C[C@H](c2ccc(OC)cc2)C1	4.7%	?	-6.8%	2.4%	3.4%	?
CSc1ccc(C2Nc3ccccc3-c3cc(C)nn32)cc1 (stereo not given)	-1.3%	17.8µM*	3.8%	4.8%	-0.1%	i
O=C(NNc1nc2cc3c(cc2s1)OCCO3)c1ccc(F)cc1	0.3%	10µM*	0.9%	-0.4%	-2.9%	?
CCOc1ccc2nc(NC(=O)c3ccccn3)sc2c1	-2.8%	4.8%	-11.6%	0.4%	1.1%	i
CC(=O)Oc1ccc(Cn2c(C)c(C(=O)N(C)Cc3ccc(F)cc3)sc2=O)cc1	7.1%	0.0%	.	.	.	i
COc1ccc(OC)c(-c2csc(NC(=O)Cc3ccccc3F)n2)c1	-4.8%	?	-19.0%	-8.2%	1.9%	i
Cc1ccc(N(C)C(=O)c2sc3nc4n(c(=O)c3c2C)CCCC4)cc1C	.	15.8µM*	.	.	.	i
COc1cc(OC)c(OC)cc1/C=C/c1ccc2ccccc2[n+]1C	-20.3%	.	.	.	.	.
CC(C)C(=O)NC(c1cccc([N+](=O)[O-])c1)c1ccc2cccnc2c1O (stereo not given)	-39.4%	35.5µM*	-4.9%	0.1%	-2.6%	i
CCCCC#Cc1nc(NC)c2ncn([C@@H]3O[C@H](CO)[C@@H](O)[C@H]3O)c2n1	4.7%	.	.	.	.	.
CC1(C(=O)NS(=O)(=O)c2ccc(Cl)cc2)CCN1C(=O)C1(c2ccccc2)CCCC1 (stereo not given)	-9.9%	14.1µM*	.	.	.	i
CCCCS(=O)c1c(O)c2ccccc2[nH]c1=O (stereo not given)	16.9%	11.2µM*	2.5%	1.4%	-0.4%	i
COC(=O)CCC(=O)OC1(C)C(=O)C2=CN(C3CCCC3)C(c3ccc(OC)cc3)=CC2=C(Br)C1=O (stereo not given)	8.0%	-16.0%	-0.2%	9.2µM*	?	i
